Screening data from PubChem.
NS1 inh = qHTS Assay for Inhibitors of Influenza NS1 Protein Function | Potency, µM (titrated, usually from 46.1 µM) | actives 0.4% (n = 270,000); calls by dose curve; also: actives are rising curves; nearly all actives have a fitted effect of over 50% in size
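S. cerevisiae expressing influenza A NS1, grown in glucose, washed, then diluted 1:100 into pH 6.0 -URA galactose medium with 23 nl compound. Growth recovery read as OD600; NS1-free strain serves as control.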
Cruzain Triton = qHTS Assay for Promiscuous and Specific Inhibitors of Cruzain (with detergent); Cruzipain (Trypanosoma cruzi), P25779; purified cruzain, Z-FR-AMC fluorescence, 0.01% Triton; Potency, µM, hits mostly inhibitors; actives 0.43% (n = 200,000); also: nearly all actives have a fitted effect of over 40% in size
Target sequence (P25779 123-467 limits assumed): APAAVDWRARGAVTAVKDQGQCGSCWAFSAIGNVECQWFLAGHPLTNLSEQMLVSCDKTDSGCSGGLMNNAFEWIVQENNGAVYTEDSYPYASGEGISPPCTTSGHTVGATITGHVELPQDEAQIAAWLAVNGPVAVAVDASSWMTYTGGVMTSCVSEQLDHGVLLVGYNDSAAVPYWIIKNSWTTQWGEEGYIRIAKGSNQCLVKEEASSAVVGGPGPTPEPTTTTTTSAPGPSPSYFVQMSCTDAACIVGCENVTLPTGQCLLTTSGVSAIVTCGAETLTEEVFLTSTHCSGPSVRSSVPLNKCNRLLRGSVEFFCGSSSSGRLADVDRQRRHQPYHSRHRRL
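Detergent-containing arm of a paired screen for aggregation-based inhibition: 0.01% Triton X-100 present. Cruzain at 1.5 nM cleaved 2 uM Z-FR-AMC at pH 5.5 with 5 mM DTT; AMC fluorescence gain over 60 s measured activity.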
Cruzain noTriton = qHTS Assay for Promiscuous and Specific Inhibitors of Cruzain (without detergent). actives 2.3% (n = 200,000). AID 1476, 2009. Cruzipain (Trypanosoma cruzi), P25779. Potency, µM, usual class: inhibitors. purified cruzain, Z-FR-AMC fluorescence, no detergent; also: nearly all actives have a fitted effect of over 40% in size
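Purified cruzain at 1.5 nM, pre-incubated 15 min with compound at room temperature in 100 mM sodium acetate pH 5.5, 5 mM DTT, 0.00005% Triton X-100. Reaction started with 2 uM Z-FR-AMC; AMC fluorescence increase over 60 s gives rate.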
Flu NS1 inh = Assay for Inhibitors of Influenza NS1 Protein Function: Hit Validation; 1,400 tested, under 10 active; shares compounds with NS1 inh; activity change, negative = inhibition, % at 32.9 µM; influenza NS1 function cell assay, 15-point titration; calls by dose curve
Flu PR8 replic = Assay for Inhibitors of Influenza NS1 Protein Function: Influenza virus replication assay in MDCK cells infected with virus A/PR/8/34; AID 504647, 2011; shares compounds with NS1 inh; MDCK infected influenza A/PR/8/34, virus titer TCID50; active compounds read low; virus titer (log TCID50), log10 TCID50 at 5 µM; actives 30% (n = 95); call rule not given here
Large screens that a line does not name were inactive (follow-up assays come after a bar, where shown). The entries come from a sample that favours hits as a whole. Unless noted, calls follow the shape of the dose curve; as a rule, active = well fitted curve in the direction sought with a large enough effect; inconclusive = small, poorly fitted or top-dose-only effect, or another doubt; inactive = no such curve, though single readings can be large; an effect the other way counts as inactive or inconclusive.

Cc1ccc(Nc2c(-c3c[nH]c4ccccc34)nc3cc(C)ccn23)cc1	Cruzain noTriton inconclusive (no result: NS1 inh)
Cc1occc1-c1nnc(SCC(=O)c2ccc(F)cc2)n1Cc1ccco1	none
Cc1ccc(N=Nc2c(O)c(S(=O)(=O)O)cc3cc(S(=O)(=O)O)ccc23)c(C)c1	none
CCCC(=O)Nc1nc(C)c(-c2csc(Nc3ccccc3C)n2)s1	none
Cc1nc2nc(-c3ccc(Cl)cc3Cl)nn2c(C)c1CCC(=O)Nc1ccc(F)cc1	none (no result: NS1 inh)
CCCN1C(=O)C(Cc2nc3ccccc3c(=O)n2-c2ccc(OC)cc2)c2cc(C)ccc21 (stereo not given)	none (no result: NS1 inh)
Cc1onc(-c2ccccc2)c1C(=O)Nc1nnc(N(C)Cc2ccccc2)s1	NS1 inh 7.9µM, Cruzain noTriton inconclusive | Flu NS1 inh inactive
O=C(COc1ccccc1F)Nc1ccc2oc(-c3cccc(Cl)c3)nc2c1	none (no result: NS1 inh)
Nc1cc(=O)[nH]c(SCC(=O)Nc2cc(Cl)cc(Cl)c2)n1	none
Cc1ccccc1NC(=O)CSc1nc(N)c(C#N)cc1C#N	none
O=C(NCc1ccc(Cl)cc1)c1cc(-c2ccc(F)cc2)on1	Cruzain noTriton inconclusive (no result: NS1 inh)
Clc1ccc(N/N=C/c2cccnc2)cc1	none
O=C(N/N=C/c1cccc([N+](=O)[O-])c1)c1cc(-c2ccc3c4c(cccc24)CC3)n[nH]1	NS1 inh inconclusive, Cruzain noTriton 7.9µM | Flu NS1 inh inactive
CCc1ccc(N2C(=O)NC(=O)/C(=C\C=C\c3ccco3)C2=O)cc1	NS1 inh 11µM (no result: Cruzain Triton, Cruzain noTriton) | Flu NS1 inh inactive
Cc1cc(C)cc(NS(=O)(=O)c2ccc(NC(=S)NC(=O)c3cccs3)cc2)c1	NS1 inh 13µM, Cruzain noTriton 25µM | Flu NS1 inh inactive
CCN(CC)CCCN=Cc1c(O)n(CCc2ccc(F)cc2)c(=O)[nH]c1=O	NS1 inh inconclusive | Flu NS1 inh inactive
COc1ccc(NC(=O)CSc2nnc(NC(=O)Nc3ccccc3)s2)cc1OC	none (no result: NS1 inh)
O=C(NCCc1ccccc1)c1nn(-c2ccc(F)cc2)nc1CO	none (no result: NS1 inh)
COc1cc(OC)c(NC(=O)c2cn(C3CCCC3)c(=O)c3c2c2ccccc2n3C)cc1Cl	none (no result: NS1 inh)
COC(=O)c1nnc(C(=O)NCc2ccccc2)c2[nH]c3ccccc3c12	none (no result: NS1 inh)
O=C(N/N=C/C=C/c1ccccc1[N+](=O)[O-])c1cc(-c2ccccc2)n[nH]1	NS1 inh 2.2µM, Cruzain noTriton 25µM | Flu NS1 inh inactive
COC(=O)c1cc2sc(Cl)cc2n1CC(=O)Nc1cc(OC)cc(OC)c1	none (no result: NS1 inh)
O=C(Nc1ccc2c(c1)CCC2)c1cc(S(=O)(=O)Nc2ccc(F)cc2)c(Cl)cc1Cl	NS1 inh 14µM, Cruzain noTriton 20µM | Flu NS1 inh inactive | Flu PR8 replic inactive
O=S(=O)(c1ccc(NC(=S)NCCC(c2ccccc2)c2ccccc2)cc1)N1CCOCC1	NS1 inh 14µM, Cruzain noTriton 25µM | Flu NS1 inh inactive
O=C(NC(=S)Nc1nc(-c2ccccc2)cs1)c1cccs1	Cruzain noTriton inconclusive
COc1ccc(C(=O)O[C@H]2CC[C@@]3(C)[C@H]4CC[C@H]5[C@]3(C[C@]3(O)[C@H]6CN7C[C@H](C)CC[C@H]7[C@](C)(O)[C@]6(O)[C@H](O)C[C@]53O)O[C@]24O)cc1OC	none
O=C(Cn1cc(/C=N/NC(=O)c2cccc3ccccc23)c2ccccc21)Nc1ccc(F)cc1	NS1 inh 10µM (no result: Cruzain Triton, Cruzain noTriton) | Flu NS1 inh inactive
CC(=O)c1ccc(NC(=O)c2nc(-c3ccccc3)n(-c3ccc(C)cc3)n2)cc1	none (no result: NS1 inh)
COc1cc(C)c(Cl)cc1S(=O)(=O)NCCc1c(C)[nH]c2ccccc12	none (no result: NS1 inh)
COc1ccc(NS(=O)(=O)c2cc(NC(=O)/C=C/c3cc(OC)ccc3OC)ccc2N2CCCCC2)cc1	NS1 inh 10µM, Cruzain noTriton 6.3µM | Flu NS1 inh inactive
Cc1ccc(NC(=O)COC(=O)c2ccccc2Nc2ccccc2)cc1	Cruzain noTriton inconclusive
CCCCC(CC)C/C=C1\CC(C(=O)OCC)Oc2ccccc21 (stereo not given) (tested in a mixture with another compound)	none (no result: NS1 inh)
CCc1ccccc1NC(=O)C(CC)Sc1nc2cc3c(cc2c(=O)n1Cc1ccco1)OCO3 (stereo not given)	none
CCCCCCCCCCCCCCCCOC[C@H](COP(=O)([O-])OCC[N+](C)(C)C)OC(=O)NC	Cruzain noTriton inconclusive (no result: NS1 inh)
CCOc1ccc(S(=O)(=O)Nc2cc(SCC(=O)O)c(O)c3ccccc23)cc1	none (no result: Cruzain Triton, Cruzain noTriton)
C(=N\Nc1nc(-c2ccccc2)cs1)/c1cccnc1	none
Cc1ccc(-c2nnc3n2N=C(c2ccccc2)CS3)cc1	none
CCC1CCCCN1CCCNC(=O)CN1C(=O)CSc2ccc(S(=O)(=O)N3CCC(C)CC3)cc21 (stereo not given)	NS1 inh 1.8µM | Flu NS1 inh inactive
Cc1nc2c(-c3ccc(F)cc3)c(C)nn2c(C)c1CCC(=O)N1CCC(Cc2ccccc2)CC1	NS1 inh 7.1µM, Cruzain noTriton inconclusive | Flu NS1 inh inactive
CCc1ccc(N=C2NC(=O)/C(=C/c3ccc(OCC(=O)O)c(OC)c3)S2)cc1	NS1 inh 11µM (no result: Cruzain Triton, Cruzain noTriton) | Flu NS1 inh inactive
O=C(CSc1ccc(Cl)cc1)NC1=NN(c2ccccc2)C(=O)C1	NS1 inh 11µM (no result: Cruzain Triton, Cruzain noTriton) | Flu NS1 inh inactive
C=C1C(C2(C)C=CC(=O)C(C)(C)C2CC(=O)OC)CC[C@@]2(C)C(c3ccoc3)OC(=O)C3OC132 (stereo not given in full)	none (no result: NS1 inh)
O=C(CSc1ccc(Cl)cc1)Nc1ccccc1Oc1ccccc1	none
CCCCC/C=C\C\C=C/C=C/C=C/[C@@H](SCC(N)C(=O)NCC(=O)O)[C@@H](O)CCCC(=O)O (stereo not given in full)	none (no result: NS1 inh)
COc1ccc(NS(=O)(=O)c2cc(NC(=O)c3ccco3)ccc2N2CCCC2)cc1	NS1 inh inconclusive, Cruzain noTriton inconclusive
Cc1ccc(S(=O)(=O)/N=C2/C=C(Sc3ncn[nH]3)C(=O)c3ccccc32)cc1	Cruzain noTriton inconclusive
O=C(CSc1nnc(-c2cc3ccccc3cc2O)n1Cc1ccco1)c1ccc(F)cc1	NS1 inh 8.9µM, Cruzain noTriton inconclusive | Flu NS1 inh inactive
COc1cccc(Cn2c(=O)c(-c3cccs3)nc3cnc(N4CCNCC4)nc32)c1	Cruzain noTriton inconclusive (no result: NS1 inh)
C/C(N)=C(/C#N)C(=O)CSc1ccccc1F	none (no result: Cruzain Triton, Cruzain noTriton)
O=C(N/N=C/c1cn(Cc2ccccc2)c2ccccc12)c1cc(O)cc(O)c1	NS1 inh 14µM (no result: Cruzain Triton, Cruzain noTriton) | Flu NS1 inh inactive
Cc1cccc(C(=O)Nc2ccc(C(=O)OCc3cc(=O)n4c(C)csc4n3)cc2)c1	none (no result: NS1 inh)
COc1ccc(-c2nc3cnc(N4CCNCC4)nc3n(Cc3cccs3)c2=O)cc1	none (no result: NS1 inh)
C=CCn1c(SCc2ccccc2)nc(O)cc1=O	NS1 inh 6.3µM | Flu NS1 inh inactive
CC1=C(C#N)c2nc(N)c(C#N)c(C)c2/C1=C\c1ccc(C)cc1	NS1 inh 13µM | Flu NS1 inh inconclusive
CCCn1c(SCC(=O)N2CCN(S(=O)(=O)c3ccc(Cl)cc3)CC2)n[nH]c1=O	none
COc1cccc(Cn2c(=O)c(-c3cccc(C#N)c3)nc3cnc(Nc4ccccc4)nc32)c1	none (no result: NS1 inh)
CC(C)CCNC(=O)c1c[nH]c2ccc(S(=O)(=O)Nc3cccc(C(F)(F)F)c3)cc2c1=O	none (no result: NS1 inh)
